Assay outcomes (PubChem)
E coli Lon inh – inhibits E. coli Lon protease | inhibition, % at 7.94 µM | P0A9M0 | 360,000 compounds, 0.42% hits | purified E. coli Lon protease, fluorescence polarization; in the data active = inhibition above about 13%, passing the limit was not always enough
Target sequence (P0A9M0 whole entry, looked up): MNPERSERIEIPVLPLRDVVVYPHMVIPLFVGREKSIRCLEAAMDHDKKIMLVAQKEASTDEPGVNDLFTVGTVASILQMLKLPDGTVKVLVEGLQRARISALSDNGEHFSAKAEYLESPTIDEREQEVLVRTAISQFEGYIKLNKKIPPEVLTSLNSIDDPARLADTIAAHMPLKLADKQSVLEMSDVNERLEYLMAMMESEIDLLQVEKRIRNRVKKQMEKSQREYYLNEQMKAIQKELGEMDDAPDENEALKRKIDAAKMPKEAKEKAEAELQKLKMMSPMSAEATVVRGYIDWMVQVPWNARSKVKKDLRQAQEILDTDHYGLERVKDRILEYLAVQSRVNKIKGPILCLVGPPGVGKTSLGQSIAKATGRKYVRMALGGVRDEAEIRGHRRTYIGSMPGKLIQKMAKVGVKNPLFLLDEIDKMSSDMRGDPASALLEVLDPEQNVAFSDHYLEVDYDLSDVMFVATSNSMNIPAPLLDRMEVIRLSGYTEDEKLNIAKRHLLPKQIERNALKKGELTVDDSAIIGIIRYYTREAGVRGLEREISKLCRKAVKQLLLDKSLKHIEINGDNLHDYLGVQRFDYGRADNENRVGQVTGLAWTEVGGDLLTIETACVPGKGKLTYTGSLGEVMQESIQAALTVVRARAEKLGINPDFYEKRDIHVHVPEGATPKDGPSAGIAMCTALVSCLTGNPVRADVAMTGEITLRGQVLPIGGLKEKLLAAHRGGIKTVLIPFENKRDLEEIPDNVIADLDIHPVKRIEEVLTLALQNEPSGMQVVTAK
Rin1-Abl PPI inh – human Rin1-Abl interaction inhibition | P00519+Q13671 | TR-FRET Rin1/Abl binding, biochemical | 360,000 compounds, 0.4% hits | AID 588664 | inhibition, % at 7.35 µM; in the data active = inhibition above about 5%, passing the limit was not always enough
PAFAH1B2 FP inh – blocks human PAF acetylhydrolase 1b catalytic subunit 2. P68402. inhibition, % at 3.39 µM. recombinant PAFAH1B2, FP-rhodamine activity probe, fluorescence polarization. AID 492953. 340,000 compounds, 1.2% hits;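 active = inhibition above the mean of all tested compounds plus 3 SD, cut at about 24% in these data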
pPAFAH inh – inhibitors of human plasma PAF acetylhydrolase (pPAFAH); Q13093; recombinant pPAFAH, FP-rhodamine probe fluorescence polarization; inhibition, % at 3.39 µM; 330,000 compounds, 1.5% hits; AID 463082;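 active = inhibition above the mean inhibition across the screen plus 3 SD, cut at about 25% in these data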;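 note: inhibitors block binding of the rhodamine activity-based probe so polarization drops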
PAFAH1B3 inh – inhibitors of human PAFAH1B3. 340,000 compounds, 0.28% hits. Q15102. inhibition, % at 3.39 µM. recombinant PAFAH1B3, FP-rhodamine probe, fluorescence polarization;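 active = inhibition above the screen-wide average of all tested compounds plus 3 SD, cut at about 25% in these data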
PAFAH2 inh – inhibitors of human PAFAH2. Q99487. recombinant PAFAH2, FP-rhodamine activity probe, fluorescence polarization. inhibition, % at 3.39 µM. 340,000 compounds, 0.99% hits. AID 492956;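 active = inhibition above the mean over all tested compounds plus 3 SD, cut at about 30% in these data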;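 note: inhibitors block probe labeling of enzyme so polarization drops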
Numbers stand for hits. Hits are enriched below; roughly 3.1% of the tested compounds scored in any of these assays.

How did Cc1ccccc1CNC(=O)c1ccc2sc([C@H]3C[C@H](O)[C@@H](CO)O3)nc2c1 do in these assays?
E coli Lon inh: inactive; Rin1-Abl PPI inh: inactive

How did CN(C)c1ccc(-c2ccnc3c2CC(C)(C(=O)Nc2cccc(Oc4ccccc4)c2)O3)cc1 (stereo unspecified) do in these assays?
E coli Lon inh: inactive; Rin1-Abl PPI inh: inactive

Results for O=C(NCc1n[nH]c(=S)n1-c1ccc(Br)cc1)c1ccc(S(=O)(=O)N2CCCCC2)cc1 ?
E coli Lon inh: inactive; Rin1-Abl PPI inh: inactive; PAFAH1B2 FP inh: 30; pPAFAH inh: inactive; PAFAH1B3 inh: inactive; PAFAH2 inh: inactive

What do the screens show for `CN(C)c1ccc(/C=C/CNC[C@H]2O[C@@H](n3ccc(N)nc3=O)[C@H](O)[C@@H]2O)cc1`?
E coli Lon inh: inactive; Rin1-Abl PPI inh: inactive

Results for Cn1c2ccccc2c2cc(/C=N/NC(=O)c3ccc(O)cc3O)ccc21 ?
E coli Lon inh: inactive; Rin1-Abl PPI inh: inactive; PAFAH1B2 FP inh: inactive; pPAFAH inh: 31; PAFAH1B3 inh: 33; PAFAH2 inh: inactive

Results for COc1ccc(Oc2coc3cc(OC(=O)N4CCOCC4)ccc3c2=O)cc1 ?
E coli Lon inh: inactive; Rin1-Abl PPI inh: inactive; PAFAH1B2 FP inh: inactive; pPAFAH inh: 34; PAFAH1B3 inh: inactive; PAFAH2 inh: inactive

What do the screens show for `N#C/C(=C\c1ccc(O)c(O)c1)C(=O)NCCCc1ccccc1`?
E coli Lon inh: inactive; Rin1-Abl PPI inh: inactive; PAFAH1B2 FP inh: 38.3; pPAFAH inh: 27.2; PAFAH1B3 inh: inactive; PAFAH2 inh: inactive

How did O=C1C(=O)N(CNc2ccccn2)c2ccccc21 do in these assays?
E coli Lon inh: inactive; Rin1-Abl PPI inh: inactive; PAFAH1B2 FP inh: inactive; pPAFAH inh: 29; PAFAH1B3 inh: inactive; PAFAH2 inh: inactive

Results for CC1CCCCC1NC(=O)CCNS(=O)(=O)c1cc(Br)cnc1N (stereo unspecified) ?
E coli Lon inh: inactive; Rin1-Abl PPI inh: inactive; PAFAH1B2 FP inh: inactive; pPAFAH inh: inactive; PAFAH1B3 inh: inactive; PAFAH2 inh: inactive

What do the screens show for `O=C(COC(=O)Cc1ccccc1F)Nc1ccc(SC(F)F)cc1`?
E coli Lon inh: inactive; Rin1-Abl PPI inh: inactive; PAFAH1B2 FP inh: inactive; pPAFAH inh: 26; PAFAH1B3 inh: inactive; PAFAH2 inh: inactive

Results for C=CCOc1ccc(C(=O)Nc2ncn[nH]2)cc1 ?
E coli Lon inh: inactive; Rin1-Abl PPI inh: inactive; PAFAH1B2 FP inh: inactive; pPAFAH inh: inactive; PAFAH1B3 inh: inactive; PAFAH2 inh: inactive

How did Cn1c(=O)c2c(nc(N3CCOCC3)n2CC(=O)C23CC4CC(CC(C4)C2)C3)n(C)c1=O do in these assays?
E coli Lon inh: inactive; Rin1-Abl PPI inh: inactive; PAFAH1B2 FP inh: 27; pPAFAH inh: inactive; PAFAH1B3 inh: inactive; PAFAH2 inh: inactive

What do the screens show for `C=CCn1c(O)c(N=Nc2ccccc2)c2ccccc21`?
E coli Lon inh: inactive; Rin1-Abl PPI inh: inactive; PAFAH1B2 FP inh: inactive; pPAFAH inh: inactive; PAFAH1B3 inh: inactive; PAFAH2 inh: inactive

What do the screens show for `O=C(NCc1ccc2c(c1)OCO2)c1ccc2c(c1)OCO2`?
E coli Lon inh: inactive; Rin1-Abl PPI inh: inactive; PAFAH1B2 FP inh: inactive; pPAFAH inh: inactive; PAFAH1B3 inh: inactive; PAFAH2 inh: inactive

Results for Cc1coc(C)c1C(=O)Nc1ccc2ccccc2c1 ?
E coli Lon inh: inactive; Rin1-Abl PPI inh: inactive; PAFAH1B2 FP inh: inactive; PAFAH1B3 inh: inactive; PAFAH2 inh: inactive

What do the screens show for `Cn1c(=O)oc2cc(S(=O)(=O)Nc3ccc(F)cc3)ccc21`?
E coli Lon inh: inactive; Rin1-Abl PPI inh: inactive; PAFAH1B2 FP inh: inactive; pPAFAH inh: 26; PAFAH1B3 inh: inactive; PAFAH2 inh: inactive

Results for COc1ccc(OCc2cccc(C(=O)Nn3cc([N+](=O)[O-])cn3)c2)cc1 ?
E coli Lon inh: inactive; Rin1-Abl PPI inh: inactive; PAFAH1B2 FP inh: 29; pPAFAH inh: inactive; PAFAH1B3 inh: inactive; PAFAH2 inh: inactive

What do the screens show for `Cc1cc(C)n(-c2ccc(C(=O)OCc3nnc(-c4ccccc4)o3)cc2)n1`?
E coli Lon inh: inactive; Rin1-Abl PPI inh: inactive; PAFAH1B2 FP inh: inactive; pPAFAH inh: inactive; PAFAH1B3 inh: inactive; PAFAH2 inh: inactive

How did CCN(CC)S(=O)(=O)c1ccc2c(c1)nc(CCC(=O)O)n2C do in these assays?
E coli Lon inh: inactive; Rin1-Abl PPI inh: inactive; PAFAH1B2 FP inh: inactive; pPAFAH inh: inactive; PAFAH1B3 inh: inactive; PAFAH2 inh: inactive

Results for CC1CCCCC12NC(=O)N(CC(=O)N1CCN(C(=O)c3cccs3)CC1)C2=O (stereo unspecified) ?
E coli Lon inh: inactive; Rin1-Abl PPI inh: inactive; PAFAH1B2 FP inh: inactive; pPAFAH inh: inactive; PAFAH1B3 inh: inactive; PAFAH2 inh: inactive

Results for O=C1N[C@@H](Cc2c[nH]c3ccccc23)COC(=O)[C@@H](Cc2ccc(F)cc2)CC/C=C/C[C@@H]1CC(=O)N(CCO)Cc1ccccc1 ?
E coli Lon inh: inactive; Rin1-Abl PPI inh: inactive; PAFAH1B2 FP inh: 34; pPAFAH inh: inactive; PAFAH1B3 inh: inactive; PAFAH2 inh: inactive

What do the screens show for `O=C(Nc1sc(-c2ccccc2)cc1C(=O)O)c1ccccc1`?
E coli Lon inh: inactive; Rin1-Abl PPI inh: inactive; PAFAH1B2 FP inh: 32; pPAFAH inh: inactive; PAFAH1B3 inh: inactive; PAFAH2 inh: inactive

How did Cc1ccc(S(=O)(=O)N2CCOCC2)cc1C(=O)OCc1nnc(-c2ccccc2)o1 do in these assays?
E coli Lon inh: inactive; Rin1-Abl PPI inh: inactive; PAFAH1B2 FP inh: inactive; pPAFAH inh: inactive; PAFAH1B3 inh: inactive; PAFAH2 inh: inactive

What do the screens show for `C[C@@H]1O[C@@H](OC2C(O)C(OCCc3ccc(O)c(O)c3)OC(CO)C2OC(=O)/C=C/c2ccc(O)c(O)c2)[C@H](O)[C@H](O)[C@H]1O` (stereo partly specified)?
pPAFAH inh: 46.1

Results for O=C([C@H](Cc1ccccc1)NS(=O)(=O)c1ccc(Cl)cc1)N1CC[C@@]2(O)CCCC[C@H]2C1 ?
E coli Lon inh: inactive; Rin1-Abl PPI inh: inactive; PAFAH1B2 FP inh: 30; pPAFAH inh: inactive; PAFAH1B3 inh: inactive; PAFAH2 inh: inactive

How did COC(=O)Cc1c(O)ccn(Cc2ccc(Cl)c(Cl)c2)c1=O do in these assays?
E coli Lon inh: inactive; Rin1-Abl PPI inh: inactive; PAFAH1B2 FP inh: 28; pPAFAH inh: inactive; PAFAH1B3 inh: inactive; PAFAH2 inh: inactive

How did CC1(c2nnc(-c3ccc(Cl)cc3)o2)CC(c2ccc([N+](=O)[O-])cc2)=NO1 (stereo unspecified) do in these assays?
E coli Lon inh: inactive; Rin1-Abl PPI inh: inactive; PAFAH1B2 FP inh: inactive; pPAFAH inh: inactive; PAFAH1B3 inh: inactive; PAFAH2 inh: inactive

What do the screens show for `CC(C)(C)OC(=O)N1CCCC(C(=O)Nc2cccc(C(=O)N3CCOCC3)c2)C1` (stereo unspecified)?
E coli Lon inh: inactive; Rin1-Abl PPI inh: inactive; PAFAH1B2 FP inh: inactive; PAFAH1B3 inh: inactive; PAFAH2 inh: inactive

Results for O=C1CCCN1c1ccc(S(=O)(=O)Oc2ccc(Cl)cc2)cc1[N+](=O)[O-] ?
E coli Lon inh: inactive; Rin1-Abl PPI inh: inactive; PAFAH1B2 FP inh: 69; pPAFAH inh: inactive; PAFAH1B3 inh: inactive; PAFAH2 inh: inactive

Results for CC1Oc2cc3oc4c(O)c5c(cc4c(=O)c3c(O)c2C1(C)C)C=CC(C)(C)O5 (stereo unspecified) ?
pPAFAH inh: inactive

How did O=c1c2ccccc2nc(N/N=C/c2c(O)ccc3ccccc23)n1O do in these assays?
E coli Lon inh: inactive; Rin1-Abl PPI inh: inactive; PAFAH1B2 FP inh: inactive; pPAFAH inh: 34; PAFAH1B3 inh: inactive; PAFAH2 inh: inactive
